Screens deposited in PubChem by several laboratories.
Lmaj promast = Leishmania major promastigote growth inhibition, primary screen | Leishmania major promastigotes, resazurin fluorescence viability | inhibition, % at 10 µM | 200,000 tested, 9% active | AID 1063, 2008; in the data active = inhibition above about 50%;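 note: promastigotes grown with compound for 44 hours at 28 °C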
PTEN del growth = growth suppression of PTEN-null HCT116, primary screen, cell-based, CellTiter-Glo. HCT116 PTEN-null viability, 60 h; hits give low values. 140,000 tested, 1.2% active. AID 827, 2007. viability, % at 10 µM;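 active = viability at or below a set limit, 4 SD under the median of all tested compounds, cut at about 3.7% in these data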;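 note: PTEN knockout HCT116 line with beta catenin targeted HCT116 as companion control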
INS promoter inh = inhibitors of insulin promoter-driven GFP, primary screen, imaging, TRM-6 cells (human fetal islet line), eGFP reporter, cell count; reporter expression induced with tamoxifen; inhibition, % at 2 µM; 130,000 tested, 0.9% active; AID 1273, 2008;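 active = inhibition above the mean plus 3 SD, with well images judged a real hit on visual review, cut at about 60% in these data, passing the limit was not always enough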
ROMK mod = ROMK potassium channel modulators, primary screen, cell-based, thallium flux, MLSMR library; ATP-sensitive inward rectifier potassium channel 1 (Homo sapiens), P48048; Tet-inducible ROMK, thallium flux fluorescence; actives lie on both sides; B-score at 10 µM; 130,000 tested, 2% active;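 active = signal ratio slope over the read window, or its plate-corrected B-score, at least 3 SD from the plate mean, either direction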;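 note: B-score of the F/F0 ratio slope over 7 to 12 s after thallium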
p97 ATPase inh = inhibitors of human p97 ATPase, primary screen, biochemical | Transitional endoplasmic reticulum ATPase (Homo sapiens), P55072 | recombinant p97 ATPase, Kinase-Glo ATP luminescence, 3 h | inhibition, % at 8 µM | 220,000 tested, 0.42% active | AID 1481, 2009; in the data active = inhibition above about 15%
Target sequence (P55072 whole entry, looked up): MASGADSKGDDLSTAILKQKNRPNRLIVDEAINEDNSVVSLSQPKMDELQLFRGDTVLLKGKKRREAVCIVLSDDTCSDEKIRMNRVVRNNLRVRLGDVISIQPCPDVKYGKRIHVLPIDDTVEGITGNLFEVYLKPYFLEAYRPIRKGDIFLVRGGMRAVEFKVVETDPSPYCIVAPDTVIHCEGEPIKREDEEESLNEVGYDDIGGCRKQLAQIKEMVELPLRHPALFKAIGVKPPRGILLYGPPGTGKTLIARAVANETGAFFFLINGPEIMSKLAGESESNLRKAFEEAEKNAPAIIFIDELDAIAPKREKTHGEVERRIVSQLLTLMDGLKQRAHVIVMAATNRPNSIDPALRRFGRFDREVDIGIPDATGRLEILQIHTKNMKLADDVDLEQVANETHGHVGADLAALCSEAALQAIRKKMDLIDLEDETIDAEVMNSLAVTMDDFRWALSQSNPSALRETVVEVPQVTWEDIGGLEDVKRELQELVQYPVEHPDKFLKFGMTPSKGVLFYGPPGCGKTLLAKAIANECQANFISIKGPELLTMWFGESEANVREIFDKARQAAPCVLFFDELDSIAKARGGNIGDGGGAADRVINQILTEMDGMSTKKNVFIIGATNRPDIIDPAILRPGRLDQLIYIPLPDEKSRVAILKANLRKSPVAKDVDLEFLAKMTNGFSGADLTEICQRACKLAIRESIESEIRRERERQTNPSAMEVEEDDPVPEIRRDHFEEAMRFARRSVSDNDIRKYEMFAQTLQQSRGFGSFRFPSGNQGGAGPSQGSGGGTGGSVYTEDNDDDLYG
bCat KO growth = primary screen for growth suppressors in beta-catenin knockout HCT116 cells (colon tumor, human). 140,000 tested, 1.5% active. HCT116 beta-catenin knockout viability, CellTiter-Glo, 60 h; hits give low values. viability, % at 10 µM;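 active = viability at or under a set limit, the compound median less 4 SD, cut at about 6% in these data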
Hits are given with their value. The list is not random: actives were taken first. Their share in the collection is about 10%.

What do the screens show for `CC(=O)Nc1ccc2nc(C3CC3)n(Cc3ccc(Cl)cc3)c(=O)c2c1`?
Lmaj promast: 84; INS promoter inh: inactive; ROMK mod: inactive; p97 ATPase inh: inactive

What do the screens show for `COc1cc(/C=N/n2cnnc2)ccc1OCc1ccccc1`?
Lmaj promast: 80.3; PTEN del growth: inactive; INS promoter inh: inactive; p97 ATPase inh: inactive; bCat KO growth: inactive

What do the screens show for `Cn1c(NC(=O)C[n+]2cc(-c3ccc(Cl)c(Cl)c3)n3c2CCC3)cc(=O)n(C)c1=O`?
Lmaj promast: 88; PTEN del growth: inactive; INS promoter inh: inactive; ROMK mod: inactive; p97 ATPase inh: inactive; bCat KO growth: inactive

How did CCOC(=O)/C(=N\Nc1ccc(OC)cc1)c1csc(Nc2ccccc2)n1 do in these assays?
Lmaj promast: inactive; PTEN del growth: inactive; INS promoter inh: inactive; p97 ATPase inh: inactive; bCat KO growth: inactive

What do the screens show for `C/C(=N\NC(=O)c1ccncc1)c1cc2ccccc2o1`?
Lmaj promast: inactive; ROMK mod: inactive; p97 ATPase inh: inactive

What do the screens show for `CC(C)CCN(C(=O)Nc1ccccc1)C(C)c1cccs1` (centres undefined)?
Lmaj promast: 83; PTEN del growth: inactive; INS promoter inh: inactive; ROMK mod: inactive; p97 ATPase inh: inactive; bCat KO growth: inactive

What do the screens show for `N#CC1=C(SCC(=O)c2ccc(Br)cc2)NC2=C(C(=O)CCC2)C1c1ccco1` (centres undefined)?
Lmaj promast: inactive; PTEN del growth: inactive; ROMK mod: inactive; p97 ATPase inh: inactive; bCat KO growth: inactive

How did COc1ccc(Cn2nnnc2C(c2cccnc2)N2CCN(c3ccc(O)cc3)CC2)cc1 (centres undefined) do in these assays?
Lmaj promast: 94; PTEN del growth: inactive; INS promoter inh: inactive; p97 ATPase inh: inactive; bCat KO growth: inactive

How did Cc1cc(/C=N/O)c(C)n1-c1cccc(Cl)c1 do in these assays?
Lmaj promast: inactive; INS promoter inh: inactive; ROMK mod: inactive; p97 ATPase inh: inactive

How did CCN(CC)c1ccc(NC(=O)COC(=O)COc2ccccc2[N+](=O)[O-])cc1 do in these assays?
Lmaj promast: inactive; PTEN del growth: inactive; ROMK mod: inactive; p97 ATPase inh: inactive; bCat KO growth: inactive

Results for Cc1nc2cc(-c3ccc(Cl)cc3)nn2c(NCCN(C)C)c1C ?
Lmaj promast: 100; INS promoter inh: inactive; ROMK mod: inactive; p97 ATPase inh: inactive

Results for CC(C(=O)N(C)Cc1ccccc1)N1CCN(C/C=C/c2ccccc2)CC1 (centres undefined) ?
p97 ATPase inh: inactive

Results for NC(=O)N/N=C/c1cc(Br)ccc1OCC(=O)NCc1ccccc1 ?
Lmaj promast: inactive; PTEN del growth: inactive; INS promoter inh: inactive; p97 ATPase inh: inactive; bCat KO growth: inactive

Results for NCCS ?
Lmaj promast: inactive; PTEN del growth: inactive; INS promoter inh: inactive; p97 ATPase inh: inactive; bCat KO growth: inactive

How did CCc1ccc(/C=N/NC(=O)c2cc(C3CC3)nc3ccccc23)s1 do in these assays?
Lmaj promast: inactive; PTEN del growth: inactive; INS promoter inh: inactive; ROMK mod: 3.2; p97 ATPase inh: inactive; bCat KO growth: inactive

What do the screens show for `COc1ccc(C(=O)c2coc3ccc(O)c(CN4CCCC4)c23)cc1`?
Lmaj promast: inactive; PTEN del growth: inactive; p97 ATPase inh: inactive; bCat KO growth: inactive

How did CC1(C)CC(=O)c2cc(OCC(=O)NCCN3CCOCC3)ccc2O1 do in these assays?
Lmaj promast: inactive; PTEN del growth: inactive; ROMK mod: inactive; p97 ATPase inh: inactive; bCat KO growth: inactive

What do the screens show for `COc1cc(-c2nnc(SCc3ccccc3Cl)o2)cc(OC)c1OC`?
Lmaj promast: inactive; PTEN del growth: inactive; p97 ATPase inh: inactive; bCat KO growth: inactive

How did CCn1c(SCC(N)=O)nc2sc3c(c2c1=O)CCN(C)C3 do in these assays?
p97 ATPase inh: inactive

What do the screens show for `Cc1cccc(NC(=O)CSc2nnc(CNC(=O)c3cccs3)o2)c1C`?
Lmaj promast: inactive; INS promoter inh: inactive; ROMK mod: inactive; p97 ATPase inh: inactive

Results for Cc1ccc(S(=O)(=O)N(C)c2ccc(OCC(=O)Nc3nnc(C4CC4)s3)cc2)cc1 ?
Lmaj promast: 96; ROMK mod: inactive; p97 ATPase inh: inactive

What do the screens show for `CC(C)c1csc(CN2CCN(Cc3ccc(F)cc3)C(CCO)C2)n1` (centres undefined)?
Lmaj promast: 81; INS promoter inh: inactive; ROMK mod: inactive; p97 ATPase inh: inactive

Results for Cc1ccc(C(=O)O/N=C/c2ccc3c(c2)OCO3)cc1 ?
Lmaj promast: 59.0; PTEN del growth: inactive; INS promoter inh: inactive; ROMK mod: inactive; p97 ATPase inh: inactive; bCat KO growth: inactive

How did Cc1cccc(C(=O)NC(=S)NNC(=O)COc2c(C)cccc2C)c1 do in these assays?
Lmaj promast: inactive; PTEN del growth: inactive; INS promoter inh: inactive; ROMK mod: 2.7; p97 ATPase inh: inactive; bCat KO growth: inactive

How did COC(=O)c1ccc(CNC(=O)COC(=O)CC23CC4CC(CC(Br)(C4)C2)C3)cc1 do in these assays?
Lmaj promast: inactive; PTEN del growth: inactive; INS promoter inh: inactive; ROMK mod: inactive; p97 ATPase inh: inactive; bCat KO growth: inactive

Results for CC(C)CNC(=O)Cn1c(=O)c2c(ncn2CC(C)C)n(Cc2ccccc2)c1=O ?
Lmaj promast: inactive; ROMK mod: inactive; p97 ATPase inh: inactive

How did O=C(COC(=O)c1ccc(=O)[nH]c1)Nc1cccc(S(=O)(=O)N2CCOCC2)c1 do in these assays?
p97 ATPase inh: inactive

What do the screens show for `CC1(CO)COC(c2ccccc2)=N1` (centres undefined)?
p97 ATPase inh: inactive

How did COc1cccc(CN(c2ccc3c(c2)CCC3)S(=O)(=O)c2ccc(-n3cnnn3)c(OC)c2)c1 do in these assays?
Lmaj promast: 65.5; PTEN del growth: inactive; INS promoter inh: inactive; ROMK mod: inactive; p97 ATPase inh: inactive; bCat KO growth: inactive

Results for COc1ccc(/C=C/C2=NN(C)C(=O)CC2)cc1 ?
Lmaj promast: inactive; INS promoter inh: 85; p97 ATPase inh: inactive

How did N#C/C(=C/c1ccc(N2CCCC2)c([N+](=O)[O-])c1)c1nc2ccccc2[nH]1 do in these assays?
Lmaj promast: inactive; PTEN del growth: inactive; INS promoter inh: inactive; p97 ATPase inh: inactive; bCat KO growth: inactive

Results for Cc1cc(C)nc(SCc2ccc(C(=O)N/N=C3\CCCC(=O)C3)cc2)n1 ?
Lmaj promast: inactive; INS promoter inh: inactive; ROMK mod: inactive; p97 ATPase inh: inactive

How did O=C(NC(=S)NNC(=O)c1ccccc1O)c1ccco1 do in these assays?
Lmaj promast: inactive; PTEN del growth: inactive; p97 ATPase inh: inactive; bCat KO growth: inactive

What do the screens show for `On1c(-c2ccc(Cl)cc2)nc2ccccc21`?
Lmaj promast: inactive; INS promoter inh: inconclusive; ROMK mod: inactive; p97 ATPase inh: inactive

How did CCCOc1ccc(CN(CCC#N)C(=S)NC(=O)c2ccccc2)cc1 do in these assays?
Lmaj promast: 85; PTEN del growth: inactive; INS promoter inh: inactive; ROMK mod: inactive; p97 ATPase inh: inactive; bCat KO growth: inactive

What do the screens show for `Cc1cccc(N2CCN(CCNC(=O)c3cc4c(s3)CS(=O)(=O)C4)CC2)c1C`?
Lmaj promast: 99; PTEN del growth: inactive; INS promoter inh: inactive; ROMK mod: inactive; p97 ATPase inh: inactive; bCat KO growth: inactive

What do the screens show for `Cc1ccc(OCC(O)CN2CCN(Cc3ccc4c(c3)OCO4)CC2)c(C)c1` (centres undefined)?
Lmaj promast: 87; PTEN del growth: inactive; INS promoter inh: inactive; p97 ATPase inh: inactive; bCat KO growth: inactive
